Records with an inconclusive call do not appear. The source made the active and inactive calls. Unless noted, calls follow the shape of the full dose curve.
Key:
[1] = Nuclear factor erythroid 2-related factor 2/antioxidant responsive element (Nrf2/ARE) small molecule agonists: qHTS cell viability counter screen in human keratinocytes (AID 1919968; active = well fitted cell-killing curve with a large enough effect in the repeat runs; also: nearly all actives have a fitted effect of over 55% in size)
How it was run: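 Viability counter-screen: KeratinoSens reporter cells, DMSO-delivered compounds, 23 h at 37 C, CellTiter-Fluor fluorescence.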

[2] = Nuclear factor erythroid 2-related factor 2/antioxidant responsive element (Nrf2/ARE) small molecule agonists: luciferase reporter gene qHTS assay in human keratinocytes (AID 1919969); also: nearly all actives have a fitted effect of over 35% in size
[3] = target: Gonadotropin-releasing hormone receptor (Homo sapiens) (UniProt P30968); assay: Human gonadotropin-releasing hormone receptor (GnRHR) small molecule agonists, calcium flux assay in GnRHR-HEK293 cells (AID 1920063); also: nearly all actives have a fitted effect of over 35% in size
Gonadotropin-releasing hormone receptor (Homo sapiens), sequence (P30968 whole entry, looked up): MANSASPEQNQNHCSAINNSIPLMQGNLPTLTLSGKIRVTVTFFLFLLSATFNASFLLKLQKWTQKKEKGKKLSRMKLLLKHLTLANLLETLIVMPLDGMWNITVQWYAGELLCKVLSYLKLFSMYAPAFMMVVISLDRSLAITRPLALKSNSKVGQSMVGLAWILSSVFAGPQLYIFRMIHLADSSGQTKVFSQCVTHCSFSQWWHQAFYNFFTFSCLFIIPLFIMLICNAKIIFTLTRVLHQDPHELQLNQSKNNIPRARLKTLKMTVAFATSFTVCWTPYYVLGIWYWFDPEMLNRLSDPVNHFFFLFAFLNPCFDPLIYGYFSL
How it was run: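 Tox21-format agonist screen using human GnRHR-expressing HEK293 cells and a fluorescent calcium dye; kinetic 3-min fluorescence reading after compound addition, 15-point concentration series run in triplicate.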

[4] = p53 small molecule agonists, cell-based qHTS assay with human liver microsomes (AID 1963577);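 also: p53 response element beta-lactamase reporter cells with liver microsomes plus NADPH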
How it was run: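 16 h, 37 C exposure of p53RE-bla cells to compounds with human liver microsomes and NADPH (0.5 mg/mL final each); detection via LiveBLAzer mixture, 2 h dark at room temperature.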

[5] = p53 small molecule agonists, cell-based qHTS assay with rat liver microsomes (AID 1963578)
How it was run: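 With rat liver microsomes and NADPH present (0.5 mg/mL final each), p53RE-bla cells are treated with compound for 16 h at 37 C. LiveBLAzer detection mixture is then applied for 2 h at room temperature in the dark.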

[6] = p53 small molecule agonists, cell-based qHTS assay with human liver microsomes: qHTS cell viability counter screen (AID 1963579); also: nearly all actives have a fitted effect of over 45% in size
How it was run: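 In this multiplexed counter screen, the reporter plates were subsequently treated with CellTiter-Glo so that cell viability, reflected by luminescence, could be recorded for p53RE-bla cells dosed 16 h with compounds under microsomal activation (HLM and NADPH).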

[7] = p53 small molecule agonists, cell-based qHTS assay with rat liver microsomes: qHTS cell viability counter screen (AID 1963580); also: nearly all actives have a fitted effect of over 45% in size
How it was run: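 In HCT-116 cells carrying a p53 response element-bla reporter, compounds were metabolically activated in situ by rat liver microsomes with NADPH over 16 h. Cell ATP content then served as the cytotoxicity measure.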

[8] = p53 small molecule agonists, cell-based qHTS assay: qHTS cell viability counter screen (AID 1963581); also: nearly all actives have a fitted effect of over 45% in size
How it was run: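 Compounds are pinned onto HCT-116 p53RE-bla cells and left 16 h at 37 C. Following the reporter FRET read, ATP is quantified by CellTiter-Glo luminescence after 30 min at room temperature.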

[9] = p53 small molecule agonists, cell-based qHTS assay (AID 1963582; active = well fitted activation curve with a large enough effect in the signal ratio in the repeat runs, not every such curve was filed as active; the % refers to the signal ratio)
How it was run: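 Agonist activity was scored from beta-lactamase FRET fluorescence in p53RE-bla cells treated 16 h at 37 C with compounds in DMSO, substrate incubation being 2 h at room temperature.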

[10] = target: 5-hydroxytryptamine receptor 2A (Homo sapiens) (UniProt P28223); assay: 5-hydroxytryptamine receptor 2A (HTR2A) small molecule antagonists, cell-based qHTS assay (AID 1963586); also: nearly all actives have a fitted effect of over 45% in size; also: potency is read from the fitted curve at half-maximal effect
5-hydroxytryptamine receptor 2A (Homo sapiens), sequence (P28223 whole entry, looked up): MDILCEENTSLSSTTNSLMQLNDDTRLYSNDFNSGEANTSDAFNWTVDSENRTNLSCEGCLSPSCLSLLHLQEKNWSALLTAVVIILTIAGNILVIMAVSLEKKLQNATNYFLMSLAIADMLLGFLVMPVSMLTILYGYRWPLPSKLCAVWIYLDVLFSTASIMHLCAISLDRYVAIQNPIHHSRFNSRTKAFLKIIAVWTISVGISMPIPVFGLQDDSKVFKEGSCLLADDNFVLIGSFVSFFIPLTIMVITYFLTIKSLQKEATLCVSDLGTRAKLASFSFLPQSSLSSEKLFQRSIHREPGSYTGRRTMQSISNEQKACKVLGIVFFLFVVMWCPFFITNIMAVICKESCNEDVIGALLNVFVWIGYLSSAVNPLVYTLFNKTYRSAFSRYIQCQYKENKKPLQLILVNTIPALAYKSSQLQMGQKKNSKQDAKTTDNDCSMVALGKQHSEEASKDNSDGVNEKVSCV
How it was run: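 Antagonist-mode intracellular calcium assay: DOI (4 nM) added after 5 min compound pre-incubation at room temperature to dye-loaded HTR2A-CHO cells. Fluorescence followed for 3 min, sampled every second.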

[11] = target: 5-hydroxytryptamine receptor 2A (Homo sapiens) (UniProt P28223); assay: 5-hydroxytryptamine receptor 2A (HTR2A) small molecule agonists, cell-based qHTS assay (AID 1963587); also: nearly all actives have a fitted effect of over 30% in size
How it was run: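 HTR2A-CHO cells, plated 18 h at 37 C/5% CO2, dye-loaded 1 h at 37 C; compounds in DMSO added by pin tool (agonist mode). Intracellular calcium flux read as kinetic fluorescence on FDSS over 2 min at 1 s intervals.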

[12] = target: Muscarinic acetylcholine receptor M1 (Homo sapiens) (UniProt P11229); assay: Cholinergic receptor muscarinic 1 (CHRM1) small molecule antagonists, cell-based qHTS assay (AID 1963588); also: nearly all actives have a fitted effect of over 40% in size
Muscarinic acetylcholine receptor M1 (Homo sapiens), sequence (P11229 whole entry, looked up): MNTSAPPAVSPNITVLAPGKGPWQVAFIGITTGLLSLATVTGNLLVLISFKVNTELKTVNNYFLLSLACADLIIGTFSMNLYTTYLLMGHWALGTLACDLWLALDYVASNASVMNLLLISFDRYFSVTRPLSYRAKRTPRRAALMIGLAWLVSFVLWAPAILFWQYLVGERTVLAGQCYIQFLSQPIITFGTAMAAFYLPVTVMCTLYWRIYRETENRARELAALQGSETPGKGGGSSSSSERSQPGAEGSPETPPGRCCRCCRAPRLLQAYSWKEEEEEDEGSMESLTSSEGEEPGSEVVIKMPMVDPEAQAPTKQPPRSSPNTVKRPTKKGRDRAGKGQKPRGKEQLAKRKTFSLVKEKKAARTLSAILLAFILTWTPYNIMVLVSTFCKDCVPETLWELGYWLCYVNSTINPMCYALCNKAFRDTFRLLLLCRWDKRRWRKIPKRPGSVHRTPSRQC
How it was run: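 CHRM1-CHO calcium-flux assay, antagonist mode. Cells were seeded 18 h, dye-loaded 1 h at 37 C and given compound for 5 min at RT, then acetylcholine was added at 50nM. FDSS fluorescence was read 3 min; 15 concentrations, three runs.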

[13] = target: Muscarinic acetylcholine receptor M1 (Homo sapiens) (UniProt P11229); assay: Cholinergic receptor muscarinic 1 (CHRM1) small molecule agonists, cell-based qHTS assay (AID 1963589); also: nearly all actives have a fitted effect of over 35% in size
How it was run: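 Stable CHRM1-CHO cells (human receptor) were incubated 18 h, dye-loaded for 1 h at 37 C and exposed to test compounds for agonist activity, with calcium-dependent fluorescence followed kinetically.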

[14] = cAMP Responsive Elements (CRE) small molecule agonists, cell-based qHTS assay (AID 1963590)
How it was run: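 FRET-based beta-lactamase readout (LiveBLAzer B/G, 2 h RT) quantified CRE activation in HEK 293T CRE-bla cells after 3 h treatment with DMSO-dissolved compounds.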

[15] = cAMP Responsive Elements (CRE) small molecule antagonists, cell-based qHTS assay (AID 1963591; active = well fitted inhibition curve with a large enough effect in the signal ratio in the repeat runs, not every such curve was filed as active; the % refers to the signal ratio)
How it was run: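 qHTS in CRE-bla HEK 293T cells: compound in DMSO, then 0.25 uM NKH477 (final), 3 h at 37 °C/5% CO2; beta-lactamase FRET read-out after 2 h substrate incubation.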

[16] = target: Beta-2 adrenergic receptor (Homo sapiens) (UniProt P07550); assay: Adrenergic beta2 receptor (ADRB2) small molecule antagonists, cell-based qHTS assay (AID 1963592); also: series mostly up to about 92 µM; nearly all actives have a fitted effect of over 50% in size
Beta-2 adrenergic receptor (Homo sapiens), sequence (P07550 whole entry, looked up): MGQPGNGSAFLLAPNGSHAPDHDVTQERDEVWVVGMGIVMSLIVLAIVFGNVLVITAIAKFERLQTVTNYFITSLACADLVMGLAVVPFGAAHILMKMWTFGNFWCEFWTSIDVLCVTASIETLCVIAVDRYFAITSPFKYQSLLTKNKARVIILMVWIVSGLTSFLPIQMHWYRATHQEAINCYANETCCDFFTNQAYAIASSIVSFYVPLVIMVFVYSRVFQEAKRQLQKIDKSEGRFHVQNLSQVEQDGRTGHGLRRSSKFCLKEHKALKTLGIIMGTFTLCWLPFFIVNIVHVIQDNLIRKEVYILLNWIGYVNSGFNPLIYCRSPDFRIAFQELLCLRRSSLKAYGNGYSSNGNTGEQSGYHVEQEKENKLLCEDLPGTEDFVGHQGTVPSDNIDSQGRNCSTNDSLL
How it was run: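 Cells (CHO, stable ADRB2 overexpression) incubated 18-20hr at 37C; compounds added from DMSO; agonist mix (1nM isoproterenol, 100uM IBMX, 25uM Ro-20-1724) added; 0.5hr RT; d2-cAMP and anti-cAMP-cryptate added; 1hr RT; 665/615 nm read.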

[17] = target: Beta-2 adrenergic receptor (Homo sapiens) (UniProt P07550); assay: Adrenergic beta2 receptor (ADRB2) small molecule agonists, cell-based qHTS assay (AID 1963593);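 also: CHO cells stably overexpressing human ADRB2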
How it was run: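 CHO cells stably over-expressing ADRB2 were plated overnight at 37C, then dosed with compounds plus a stimulation mix containing 100uM IBMX and 25uM Ro-20-1724 for 0.5hr at room temperature. cAMP was measured by HTRF competition, 1hr.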

[18] = target: D(2) dopamine receptor (Homo sapiens) (UniProt P14416); assay: Dopamine D2 receptor (DRD2) small molecule agonists, cell-based qHTS assay (AID 1963594); also: nearly all actives have a fitted effect of over 35% in size
D(2) dopamine receptor (Homo sapiens), sequence (P14416 whole entry, looked up): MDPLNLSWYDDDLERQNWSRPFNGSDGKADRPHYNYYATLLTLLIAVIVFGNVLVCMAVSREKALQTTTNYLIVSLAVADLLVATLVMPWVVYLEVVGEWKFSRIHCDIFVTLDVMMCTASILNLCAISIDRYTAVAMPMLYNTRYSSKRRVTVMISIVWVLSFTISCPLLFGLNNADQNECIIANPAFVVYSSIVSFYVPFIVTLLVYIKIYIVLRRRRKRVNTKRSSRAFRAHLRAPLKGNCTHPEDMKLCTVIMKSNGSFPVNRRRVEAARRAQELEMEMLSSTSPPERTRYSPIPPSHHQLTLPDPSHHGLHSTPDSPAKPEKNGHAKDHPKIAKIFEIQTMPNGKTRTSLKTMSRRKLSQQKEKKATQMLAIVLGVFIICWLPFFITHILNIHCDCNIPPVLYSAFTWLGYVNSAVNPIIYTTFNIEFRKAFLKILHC
How it was run: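 HEK293 cells stably expressing DRD2 were cultured 24 h at 37 C, then given Ro20-1724 (0.1 mM final) and compounds for 10 min at room temperature. NKH477 (200nM) was then added for 30 min. cAMP was read by HTRF.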

[19] = target: D(2) dopamine receptor (Homo sapiens) (UniProt P14416); assay: Dopamine D2 receptor (DRD2) small molecule antagonists, cell-based qHTS assay (AID 1963595; active = well fitted inhibition curve with a large enough effect in the signal ratio in the repeat runs, with a control signal flat; the % refers to the signal ratio)
How it was run: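 HEK293 cells stably expressing DRD2 were preincubated with 0.1 mM Ro20-1724, then with compound for 10 min at room temperature. Cells were stimulated with 200 nM NKH477 plus 12 nM quinpirole for 30 min, and cAMP was read by HTRF.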

Measured: Potency

C[C@H]1C[C@H](O)c2ccsc2S1(=O)=O
inactive: all assays above

CC(C)C(=O)O
inactive: all assays above

CCN1CCC[C@H]1CNC(=O)c1c(O)c(Cl)cc(Cl)c1OC
active: [10] 18.3 µM
not listed: [17] | [19]
inactive: all other assays above

CC(=C(CCOC(=O)C(C)C)SSC(CCOC(=O)C(C)C)=C(C)N(C=O)Cc1cnc(C)nc1N)N(C=O)Cc1cnc(C)nc1N
not listed: [17] | [19]
inactive: all other assays above
